The results in this text go back to PubChem BioAssay (NCI).

The panel holds about 83,000 compounds, 20% with a hit somewhere; the sample as a whole holds those more often.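 Plates (96-well) were seeded with cells, treated with compound at one concentration, and incubated for 48 hours before percent growth was determined.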 A number with no mark means an inactive call. Activity calls are given as the source filed them. How the source made its calls: active means growth percent below 10; inactive means the rest.

Test systems include NCI-H23 lung; NCI-H226 lung; NCI-H322M lung; HOP-62 NSCLC; NCI-H460 lung; HOP-92 NSCLC; NCI-H522 lung; A549/ATCC NSCLC; 786-0 renal; COLO 205 colon.
Common to all, as to experiment: NCI-60 one-dose screen, 48 h (100 = growth as untreated, 0 = no growth, -100 = all killed)
What all share (conditions): 10 µM unless noted

For the compound `C=CC[PH+](c1ccccc1)c1ccccc1.C=CC[PH+](c1ccccc1)c1ccccc1.[Pt+2].[S-]c1ncccn1.[S-]c1ncccn1`, the growth with NCI-H23 lung was 36.6%; with NCI-H226 lung, 3.04% (active); in the assay on NCI-H322M lung, 85.1%; in the assay on HOP-62 NSCLC, 90.3%; in the assay on NCI-H460 lung it was 91.6%; with HOP-92 NSCLC it was -7.37% (active). In addition, the growth in the assay with NCI-H522 lung is -46.1% (active); in the assay with A549/ATCC NSCLC, 71.4%; in the assay with 786-0 renal, 19.6%; in the assay with COLO 205 colon it was -11.5% (active).
Turning to `Oc1cc(Cl)ccc1Oc1ccc(Cl)cc1Cl`, the growth is 7.13% (active) in the assay with NCI-H23 lung; 99.7% with NCI-H226 lung; 97.6% in the assay with NCI-H322M lung; 20.5% with HOP-62 NSCLC; 3.2% (active) in the assay with NCI-H460 lung; -11.4% (active) in the assay with HOP-92 NSCLC. The growth with NCI-H522 lung was -4.34% (active); in the assay on A549/ATCC NSCLC it was 37.5%; in the assay with 786-0 renal, 86.4%; in the assay with COLO 205 colon, 105%.
As for `CCN1C(=O)NC(=O)C(C)(N2C(=O)c3c(F)c(F)c(F)c(F)c3C2=O)C1=O` (stereo not given), the growth is 32.3% in the assay on NCI-H23 lung; 105% in the assay on NCI-H226 lung; 96.7% in the assay with NCI-H322M lung; 101% with HOP-62 NSCLC; 22.8% in the assay with NCI-H460 lung; -42.6% (active) in the assay with HOP-92 NSCLC. The growth with NCI-H522 lung is -76.6% (active); in the assay on A549/ATCC NSCLC, 43.1%; in the assay on 786-0 renal, 37.4%; with COLO 205 colon it was -51.4% (active).
As to `CCOC(=O)c1cncn1C(C)c1ccccc1` (stereo not given), the growth is 118% with NCI-H23 lung; 105% with NCI-H226 lung; 101% in the assay with NCI-H322M lung; 97.7% in the assay with HOP-62 NSCLC; 118% in the assay with NCI-H460 lung; 95.8% with HOP-92 NSCLC. Besides, the growth in the assay with NCI-H522 lung was 94.3%; in the assay on A549/ATCC NSCLC, 103%; with 786-0 renal it was 97%; in the assay on COLO 205 colon, 109%.
For the compound `COc1cc(C=C2C(=O)NC(=O)NC2=O)ccc1O`, the growth in the assay with NCI-H23 lung is 98.1%; in the assay on NCI-H226 lung, 96.1%; with NCI-H322M lung, 117%; in the assay with HOP-62 NSCLC, 100%; with NCI-H460 lung it was 108%; in the assay on HOP-92 NSCLC it was 113%. For the same compound, the growth was 96.9% with NCI-H522 lung, 102% in the assay with A549/ATCC NSCLC, 99.7% in the assay with 786-0 renal and 109% with COLO 205 colon.
`S=P(SP(=S)(c1ccccc1)c1ccccc1)(c1ccccc1)c1ccccc1`: the growth in the assay with NCI-H23 lung was 99%; in the assay with NCI-H226 lung, 96.6%; with NCI-H322M lung, 107%; in the assay on HOP-62 NSCLC, 111%; in the assay with NCI-H460 lung it was 107%; in the assay on HOP-92 NSCLC it was 86.7%. Further, the growth was 88.5% with NCI-H522 lung, 106% with A549/ATCC NSCLC, 110% with 786-0 renal and 118% in the assay on COLO 205 colon.
Turning to `COc1ccc(N(CC(=O)NCCC[Te]c2ccccc2)C(=O)c2ccccc2)cc1`, the growth with NCI-H23 lung is 0.588% (active); with NCI-H226 lung, 52.7%; with NCI-H322M lung, 4.82% (active); in the assay on HOP-62 NSCLC it was 15.8%; in the assay with NCI-H460 lung, -1.52% (active); in the assay on HOP-92 NSCLC it was -9.19% (active). In addition, the growth in the assay on NCI-H522 lung is -9.72% (active); in the assay on A549/ATCC NSCLC it was 2.78% (active); in the assay on 786-0 renal it was 75.3%; in the assay on COLO 205 colon, 89.2%.
As to `C[N+]1(C)CCCC1c1cccnc1` (stereo not given), the growth is 101% in the assay with NCI-H23 lung; 98.3% with NCI-H226 lung; 104% in the assay on NCI-H322M lung; 101% in the assay on HOP-62 NSCLC; 108% with NCI-H460 lung; 88.9% with HOP-92 NSCLC. Besides, the growth is 102% in the assay on NCI-H522 lung, 95.9% in the assay on A549/ATCC NSCLC, 91% in the assay on 786-0 renal and 109% in the assay on COLO 205 colon.
`CC[C@H](C)[C@H](NC(=O)[C@H]1CCCCN1C)C(=O)N(C)[C@H](CCc1nc(C(=O)N[C@@H](Cc2ccccc2)C[C@H](C)C(=O)O)cs1)C(C)C`: the growth with NCI-H23 lung was 29.9%; in the assay with NCI-H226 lung, 31%; in the assay on NCI-H322M lung, 49.9%; with HOP-62 NSCLC, 12.6%; in the assay with NCI-H460 lung, 8.77% (active); with HOP-92 NSCLC it was 30.3%. Further, the growth with NCI-H522 lung is -6.97% (active); in the assay with A549/ATCC NSCLC it was 22.4%; with 786-0 renal, 31.8%; with COLO 205 colon, -37.9% (active).
For the compound `CC[PH+](CC)CC.O=COC1OC([S-])C(OC=O)C(OC=O)C1OC=O.[Au+]` (stereo not given), the growth is -57.3% (active) in the assay with NCI-H23 lung; -66.7% (active) in the assay with NCI-H226 lung; -95.9% (active) in the assay on NCI-H322M lung; -83.1% (active) with HOP-62 NSCLC; -59% (active) in the assay on NCI-H460 lung; -86.8% (active) with HOP-92 NSCLC. Moreover, the growth was -75% (active) with NCI-H522 lung, -76.6% (active) in the assay with A549/ATCC NSCLC, -83.4% (active) with 786-0 renal and -84.9% (active) in the assay with COLO 205 colon.
Take `Cc1ccc(N2CCN(CCC#N)CC2)cc1`: the growth with NCI-H23 lung was 100%; with NCI-H226 lung, 92.1%; with NCI-H322M lung, 75.2%; in the assay on HOP-62 NSCLC, 93.6%; with NCI-H460 lung, 97.7%; in the assay on HOP-92 NSCLC it was 98.4%. The growth in the assay with NCI-H522 lung is 84.6%; in the assay on A549/ATCC NSCLC, 88.5%; in the assay with 786-0 renal it was 100%; in the assay on COLO 205 colon it was 93.7%.
Take `CC1=C([Te]c2ccccc2)C(=O)c2ccccc2C1=O`: the growth in the assay with NCI-H23 lung is -33.9% (active); with NCI-H226 lung it was -52.1% (active); in the assay with NCI-H322M lung, -22.8% (active); in the assay on HOP-62 NSCLC, -49.5% (active); in the assay with NCI-H460 lung, -57.7% (active); with HOP-92 NSCLC, -53.8% (active). Moreover, the growth in the assay on NCI-H522 lung is -15.3% (active); in the assay with A549/ATCC NSCLC it was -66.1% (active); in the assay on 786-0 renal it was -46.2% (active); with COLO 205 colon, -83.6% (active).
